Inconclusive results are not listed. The source made the active and inactive calls. Unless noted, the call rests on the fitted dose curve; in most records, active means well fitted curve in the direction sought with a large enough effect in the repeat runs; inconclusive means weak or mixed curves; inactive means no such curve, though single readings can be large; an effect the other way counts as inactive or inconclusive.
Experiments:
[1] = qHTS assay to identify aromatase inhibitors - cell viability counter screen (AID 743084);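 further: cells stimulated with testosterone during compound exposure; nearly all actives have a fitted effect of over 55% in size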
[2] = qHTS assay to identify small molecule that activate the aryl hydrocarbon receptor (AhR) signaling pathway - cell viability counter screen (AID 743086);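 further: HepG2 liver cells carrying the AhR DRE luciferase reporter; series mostly up to about 70 µM; nearly all actives have a fitted effect of over 45% in size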
In short: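 HepG2-AhR-luc (HG2L7.5c1) cells, 4000/well, treated 24 h at 37 C with compound; viability measured as CellTiter-Fluor fluorescence after 30 min in the same wells as the luciferase read.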

[3] = target: Peroxisome proliferator-activated receptor gamma (Homo sapiens) (UniProt P37231); assay: qHTS assay to identify small molecule agonists of the peroxisome proliferator-activated receptor gamma (PPARg) signaling pathway (AID 743094; active means well fitted activation curve with a large enough effect in the signal ratio in the repeat runs, not every such curve was filed as active; the % refers to the signal ratio)
In short: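 Fluorescence-based beta-lactamase readout in HEK293H PPARg UAS-bla cells after 17 h compound exposure (37C) and 1 h B/G FRET substrate incubation at room temperature.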

[4] = qHTS assay to identify small molecule antagonists of the peroxisome proliferator-activated receptor gamma (PPARg) signaling pathway - cell viability counter screen (AID 743194); further: nearly all actives have a fitted effect of over 55% in size
In short: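 Cytotoxicity counter screen in PPARg-bla HEK293H cells, same wells as reporter assay. Compounds plus 50 nM rosiglitazone (final) for 17 h at 37 C, then viability read by CellTiter-Glo luminescence.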

[5] = qHTS assay for small molecule agonists of the antioxidant response element (ARE) signaling pathway (AID 743202; active means well fitted activation curve with a large enough effect in the signal ratio in the repeat runs, not every such curve was filed as active; the % refers to the signal ratio)
In short: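 HepG2 ARE-bla reporter line, 2,000 cells/well; 5 h preincubation 37 C/5% CO2; compound (DMSO) 16 h 37 C; B/G FRET substrate 2 h RT; fluorescence intensity.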

[6] = qHTS assay for small molecule agonists of the antioxidant response element (ARE) signaling pathway - cell viability counter screen (AID 743203; calls by dose curve; further: nearly all actives have a fitted effect of over 55% in size)
In short: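 Parallel cytotoxicity read-out for the ARE-bla screen: HepG2 reporter cells, 16 hrs with compounds, then CellTiter-Glo luminescence.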

[7] = qHTS assay for small molecule activators of the heat shock response signaling pathway (AID 743210; active means well fitted activation curve with a large enough effect in the signal ratio in the repeat runs, with a control signal flat, not every such curve was filed as active; the % refers to the signal ratio;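 further: HeLa cells with beta-lactamase reporter driven by heat shock elements; series mostly up to about 63 µM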)
In short: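 Beta-lactamase reporter read-out: FRET substrate fluorescence after 2.5 h at RT, following 5 h compound treatment at 37 C of HeLa cells carrying HSE-driven bla reporter; quantitative HTS format.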

[8] = qHTS assay to identify small molecule agonists of the peroxisome proliferator-activated receptor delta (PPARd) signaling pathway - cell viability counter screen (AID 743211); further: nearly all actives have a fitted effect of over 55% in size
In short: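 In the same wells used for beta-lactamase reporter measurement, cytotoxicity is scored by CellTiter-Glo. HEK293H PPARd-bla cells receive compound for 17 h at 37C following a 5 h settling period.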

[9] = target: Peroxisome proliferator-activated receptor delta (Homo sapiens) (UniProt Q03181); assay: qHTS assay to identify small molecule agonists of the peroxisome proliferator-activated receptor delta (PPARd) signaling pathway (AID 743212; calls by dose curve)
In short: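 Read-out: beta-lactamase FRET fluorescence after 2 h room-temperature incubation with LiveBLAzer B/G substrate. Cells were HEK293H carrying a UAS-bla reporter for PPARd, treated at 37 C with DMSO-dissolved compounds.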

[10] = target: Peroxisome proliferator-activated receptor delta (Homo sapiens) (UniProt Q03181); assay: qHTS assay to identify small molecule antagonists of the peroxisome proliferator-activated receptor delta (PPARd) signaling pathway (AID 743215; active means well fitted inhibition curve with a large enough effect in the signal ratio in the repeat runs, not every such curve was filed as active; the % refers to the signal ratio;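 further: cells stimulated with agonist L165041 at 300 nM final during compound exposure; series mostly up to about 62 µM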)
In short: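 Screen format: qHTS, antagonist mode. HEK293H PPARd-bla cells received compound and 300 nM L165041 (final), 17 h, 37 C. Beta-lactamase detected via FRET substrate fluorescence, 2 h, room temperature.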

[11] = target: Bile acid receptor (Homo sapiens) (UniProt Q96RI1); assay: qHTS assay to identify small molecule antagonists of the farnesoid-X-receptor (FXR) signaling pathway (AID 743217; active means well fitted inhibition curve with a large enough effect in the signal ratio in the repeat runs, not every such curve was filed as active; the % refers to the signal ratio)
In short: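 Quantitative HTS, beta-lactamase reporter format: FXR-UAS-bla HEK 293T cells co-treated 16 h at 37 °C with compounds and 50 uM final chenodeoxycholic acid, then read by B/G FRET fluorescence.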

[12] = qHTS assay to identify small molecule antagonists of the farnesoid-X-receptor (FXR) signaling pathway - cell viability counter screen (AID 743221; active means well fitted cell-killing curve with a large enough effect in the repeat runs, not every such curve was filed as active; further: nearly all actives have a fitted effect of over 50% in size)
In short: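 Here viability was scored by luminescence after CellTiter-Glo addition to wells already read for beta-lactamase. Prior treatment: compound plus CDCA (50 uM final), 16 h, 37 C, HEK 293T FXR-bla cells.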

[13] = target: Vitamin D3 receptor (Homo sapiens) (UniProt P11473); assay: qHTS assay to identify small molecule agonists of the vitamin D receptor (VDR) signaling pathway (AID 743222; calls by dose curve)
In short: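 Using LiveBLAzer B/G FRET detection, agonism was scored in VDR-bla cells exposed overnight (16 h, 37C) to DMSO-dissolved compounds; substrate incubation was 2 h at room temperature.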

[14] = qHTS assay for small molecule activators of the heat shock response signaling pathway - cell viability counter screen (AID 743209); further: nearly all actives have a fitted effect of over 50% in size
In short: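 To flag cytotoxic compounds, HSE-bla HeLa cells plated at 1500 cells/well were dosed for 5 h at 37 C, followed by the reporter FRET read and then CellTiter-Glo, with luminescence recorded 30 min after reagent addition.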

[15] = qHTS assay to identify small molecule agonists of the farnesoid-X-receptor (FXR) signaling pathway - cell viability counter screen (AID 743218); further: nearly all actives have a fitted effect of over 45% in size
In short: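 Same-well cytotoxicity check on FXR-UAS-bla HEK 293T cells: 5 h attachment, 16 h compound at 37 C, CellTiter-Glo luminescence read at room temperature after 30 min.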

[16] = target: Peroxisome proliferator-activated receptor gamma (Homo sapiens) (UniProt P37231); assay: qHTS assay to identify small molecule antagonists of the peroxisome proliferator-activated receptor gamma (PPARg) signaling pathway (AID 743191; calls by dose curve; further: series mostly up to about 63 µM; nearly all actives have a fitted effect of over 30% in size)
In short: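 GeneBLAzer PPARg UAS-bla HEK293H cells, 5 h post-plating, exposed to compounds 17 h at 37C. LiveBLAzer B/G FRET substrate added for 1 h at room temperature; beta-lactamase reporter read by fluorescence intensity.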

[17] = qHTS assay to identify small molecule antagonists of the peroxisome proliferator-activated receptor delta (PPARd) signaling pathway - cell viability counter screen (AID 743213); further: nearly all actives have a fitted effect of over 50% in size
In short: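 PPARd-bla HEK293H cells (3000/well) got compound plus 300 nM L165041 agonist for 17 h at 37 C. Viability in the same wells came from CellTiter-Glo luminescence after 30 min at room temperature.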

[18] = target: Vitamin D3 receptor (Homo sapiens) (UniProt P11473); assay: qHTS assay to identify small molecule antagonists of the vitamin D receptor (VDR) signaling pathway (AID 743223; active means well fitted inhibition curve with a large enough effect in the signal ratio in the repeat runs, not every such curve was filed as active; the % refers to the signal ratio)
In short: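 Inhibition of agonist-driven VDR signalling is scored in VDR-bla cells: 3 nM final 1alpha,25-dihydroxyvitamin D3 plus compound, 16 h at 37C, then beta-lactamase detection by FRET substrate fluorescence after 2 h.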

[19] = target: Bile acid receptor (Homo sapiens) (UniProt Q96RI1); assay: qHTS assay to identify small molecule agonists of the farnesoid-X-receptor (FXR) signaling pathway (AID 743220; active means well fitted activation curve with a large enough effect in the signal ratio in the repeat runs, not every such curve was filed as active; the % refers to the signal ratio)
In short: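 FXR-UAS-bla HEK 293T cells carrying a UAS-driven beta-lactamase reporter were plated for 5 h at 37C/5% CO2, then exposed to DMSO-dissolved Tox21 10K compounds for 16 h at 37C. A LiveBLAzer B/G FRET substrate was loaded for 2 h at room temperature before fluorescence reading.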

Measured: Potency

Peroxisome proliferator-activated receptor delta (Homo sapiens), sequence (Q03181 whole entry, looked up): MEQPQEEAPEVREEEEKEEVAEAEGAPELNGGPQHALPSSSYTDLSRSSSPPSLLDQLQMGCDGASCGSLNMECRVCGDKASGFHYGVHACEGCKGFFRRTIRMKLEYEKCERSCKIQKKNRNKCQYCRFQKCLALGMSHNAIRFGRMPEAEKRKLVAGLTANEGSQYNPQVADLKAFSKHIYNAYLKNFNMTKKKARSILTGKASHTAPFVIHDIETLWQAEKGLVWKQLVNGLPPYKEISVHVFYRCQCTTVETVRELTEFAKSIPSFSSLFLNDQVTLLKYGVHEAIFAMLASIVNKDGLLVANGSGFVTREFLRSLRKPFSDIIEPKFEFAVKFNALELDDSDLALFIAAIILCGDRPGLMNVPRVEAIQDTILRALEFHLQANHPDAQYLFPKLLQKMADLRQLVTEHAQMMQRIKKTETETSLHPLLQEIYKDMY
Peroxisome proliferator-activated receptor gamma (Homo sapiens), sequence (P37231 whole entry, looked up): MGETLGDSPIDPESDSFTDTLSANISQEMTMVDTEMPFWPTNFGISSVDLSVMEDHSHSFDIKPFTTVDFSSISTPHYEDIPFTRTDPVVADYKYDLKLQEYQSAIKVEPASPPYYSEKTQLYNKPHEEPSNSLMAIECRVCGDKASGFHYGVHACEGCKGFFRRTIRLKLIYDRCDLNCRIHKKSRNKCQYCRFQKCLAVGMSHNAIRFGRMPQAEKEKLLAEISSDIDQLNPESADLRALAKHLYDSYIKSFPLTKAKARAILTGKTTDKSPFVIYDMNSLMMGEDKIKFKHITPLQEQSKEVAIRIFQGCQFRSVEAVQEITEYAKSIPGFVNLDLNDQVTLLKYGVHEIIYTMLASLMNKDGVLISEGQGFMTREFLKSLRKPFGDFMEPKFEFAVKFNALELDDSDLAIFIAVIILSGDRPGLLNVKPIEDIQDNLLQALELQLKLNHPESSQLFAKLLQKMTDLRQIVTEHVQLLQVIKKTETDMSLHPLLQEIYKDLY
Vitamin D3 receptor (Homo sapiens), sequence (P11473 whole entry, looked up): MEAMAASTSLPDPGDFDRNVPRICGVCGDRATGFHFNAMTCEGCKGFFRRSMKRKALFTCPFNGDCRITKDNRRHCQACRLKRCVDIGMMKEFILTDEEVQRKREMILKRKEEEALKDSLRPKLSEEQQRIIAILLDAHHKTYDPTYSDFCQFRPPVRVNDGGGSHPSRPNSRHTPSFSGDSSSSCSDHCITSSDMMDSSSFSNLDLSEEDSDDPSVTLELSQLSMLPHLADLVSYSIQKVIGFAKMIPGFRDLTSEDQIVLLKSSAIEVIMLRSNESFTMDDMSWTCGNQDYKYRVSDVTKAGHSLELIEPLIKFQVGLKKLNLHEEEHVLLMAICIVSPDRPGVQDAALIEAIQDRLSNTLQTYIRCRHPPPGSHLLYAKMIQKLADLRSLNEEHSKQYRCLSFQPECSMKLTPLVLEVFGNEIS
Bile acid receptor (Homo sapiens), sequence (Q96RI1 whole entry, looked up): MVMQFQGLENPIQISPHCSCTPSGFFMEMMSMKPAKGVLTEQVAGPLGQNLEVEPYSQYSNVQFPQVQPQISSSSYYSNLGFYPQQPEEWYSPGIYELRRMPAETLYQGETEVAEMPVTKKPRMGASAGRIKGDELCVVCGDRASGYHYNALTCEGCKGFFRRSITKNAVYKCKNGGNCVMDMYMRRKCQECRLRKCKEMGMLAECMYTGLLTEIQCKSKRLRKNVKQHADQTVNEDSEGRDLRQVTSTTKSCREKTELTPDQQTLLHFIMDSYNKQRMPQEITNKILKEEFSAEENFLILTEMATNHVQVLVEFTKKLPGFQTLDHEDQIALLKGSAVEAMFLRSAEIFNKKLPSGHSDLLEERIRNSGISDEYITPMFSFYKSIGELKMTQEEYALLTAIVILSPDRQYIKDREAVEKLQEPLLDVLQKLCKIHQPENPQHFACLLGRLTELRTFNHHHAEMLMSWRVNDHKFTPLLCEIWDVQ

Cn1c(=O)c2c(ncn2CC(O)CO)n(C)c1=O (stereo not drawn)
not listed: [14] | [15] | [16] | [17] | [18] | [19]
inactive: all other assays above

CCCCCC/C=C/C=O
inactive: [1] | [2] | [3] | [4] | [5] | [6] | [14] | [15] | [12]

CCCc1ccccc1
not listed: [3] | [5] | [11] | [19]
inactive: all other assays above

CCN(CC)C(C)CN1c2ccccc2Sc2ccccc21 (stereo not drawn)
not listed: [5] | [9] | [11] | [19]
inactive: all other assays above

CC(C(=O)O)c1ccc(C(=O)c2ccccc2)s1 (stereo not drawn)
not listed: [3]
inactive: all other assays above

O=c1c2ccccc2nnn1CCl
not listed: [4] | [5] | [11] | [19]
inactive: all other assays above

O=C(NS(=O)(=O)/C=C/c1cccs1)c1ccc(F)cc1Br
not listed: [3] | [5] | [9] | [10] | [17]
inactive: all other assays above

C1CCC2OC2C1 (stereo not drawn)
not listed: [4] | [5] | [9] | [11] | [19]
inactive: all other assays above

CC[C@H](C)[C@@H](C(=O)O)n1sc2ccccc2c1=O
not listed: [5] | [14] | [15] | [16]
inactive: all other assays above

Reference: PubChem BioAssay (Tox21)
